# Data published in PubChem BioAssay AID686978 (National Center for Advancing Translational Sciences (NCATS), 2013).
# The whole screen tested about 420,000 compounds, of which about 64,000 (15%) were called active. Inconclusive results (about 27%) are left out. Calls follow the shape of the dose curve; as a rule, active = well fitted inhibition curve with a large enough effect; inconclusive = small, poorly fitted or top-dose-only effect; inactive = flat fitted curve, though single readings scatter. A selection follows. A call without a number means that no potency is given here.
# Assay: qHTS for Inhibitors of human tyrosyl-DNA phosphodiesterase 1 (TDP1): qHTS in cells in absence of CPT; also: nearly all actives have a fitted effect of over 55% in size
# Details: DT40 Tdp1-/- hTDP1 cells, no CPT, ATP luminescence, 48 h; activity change, negative = growth inhibition: at 46.2 µM (top of the series)
# How it was run: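 Compound effects on proliferation are scored in DT40 Tdp1-/-;hTDP1 cells in the absence of CPT. ATP levels (CellTiter-Glo luminescence) are recorded after a ≥48 hr, 37 °C incubation.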
# Potency is read from the fitted curve at half-maximal effect.
SMILES,Potency,"activity change, negative = growth inhibition"
CC(/C=C/c1ccco1)=N/NC(=O)C1COc2ccccc2O1 (stereo unspecified),16.4 µM (active),–
COc1ccc(OCC(=O)NNC(=O)c2cccc(C)c2)cc1,inactive,–
NC(=O)C1CCN(C(=O)c2cc(S(=O)(=O)N3CCN(c4ccccc4)CC3)ccc2Cl)CC1,6.51 µM (active),–
CC(C)c1ccc(C2C(C(=O)c3ccco3)=C(O)C(=O)N2CC2CCCO2)cc1 (stereo unspecified),–,-77.9% (active)
CC(=O)C1=CCC(c2ccccc2)N(S(=O)(=O)c2ccc(C)cc2)C1 (stereo unspecified),23.1 µM (active),–
O=C(CCCC(=O)N1CCN(c2cccc(Cl)c2)CC1)c1ccccc1,18.4 µM (active),–
O=C(Nc1cccnc1)c1cc(Cl)ccc1Cl,inactive,–
COC(=O)C(C)Oc1ccc2c(-c3cccc([N+](=O)[O-])c3)cc(=O)oc2c1 (stereo unspecified),inactive,–
Cn1c(C(=O)N2CCCC(C(=O)NCc3ccccc3)C2)cc2sccc21 (stereo unspecified),inactive,–
Cc1ccc(CSCC2Nc3ccc(C(=O)N4CCN(c5ccc(F)cc5)CC4)cc3NC2=O)cc1 (stereo unspecified),16.4 µM (active),–
CCCC(=O)N1CCC1(C)C(=O)NCc1ccc(SC)cc1 (stereo unspecified),inactive,–
CC(=O)c1nn(-c2ccc(OC(F)(F)F)cc2)nc1Nc1ccccc1,inactive,–
COCCNc1nc(N)c([N+](=O)[O-])c(NCCO)n1,inactive,–
c1c2c(cc3sc(N4CCCCC4)nc13)OCCO2,inactive,–
CCn1c(SCC(=O)Nc2ccc(S(=O)(=O)Nc3onc(C)c3C)cc2)nnc1-c1ccccc1,inactive,–
CCc1cccc(CC)c1NC(=S)Nc1ccc2cn[nH]c2c1,inactive,–
CC1CCN(C2=NC(=O)/C(=C/c3cn[nH]c3-c3ccccc3)S2)CC1,14.6 µM (active),–
OCCn1c(-c2ccccc2)csc1=Nc1ccccc1,16.4 µM (active),–
CN(C)/C(=N\OC(=O)c1ccccc1)c1nonc1N,inactive,–
Cc1ccc2nc3n(c(=O)c2c1)CCC3,inactive,–
O=C(Nc1ccc2c(c1)OCO2)C1CC1(Cl)Cl (stereo unspecified),inactive,–
Cc1nonc1NC(=O)c1ccccc1Br,inactive,–

SMILES,Potency,"activity change, negative = growth inhibition"
COC(c1ccccc1)c1nnc(CCC(=O)N2CCN(CCOc3ccccc3)CC2)o1 (stereo unspecified),inactive,–
O=C1CC2(CCCC2)Oc2ccc(Cl)cc21,inactive,–
C[C@@H]1CN([C@H](C)CO)C(=O)c2cc(NC(=O)NC3CCCCC3)ccc2O[C@H]1CN(C)S(C)(=O)=O,inactive,–
COc1cc(C(=O)N[C@@H](C)C(=O)NCc2ccco2)cc(OC)c1OC,inactive,–
Cc1ccc(COc2ccc(/C=N/NC(=O)CN3CCCCC3)cc2)cc1,inactive,–
O=C(Nc1ccc2oc(-c3ccc(O)c(Br)c3)nc2c1)c1cc2ccccc2o1,inactive,–
O=C(Nc1ccccc1Cl)N1CCC(CN2CCCCC2)CC1,inactive,–
CN1CCN(/N=C/c2ccc(C#N)cc2)CC1,inactive,–
CC/C(=N/Nc1ccccc1)c1cnnc(SC)n1,inactive,–
CCOC(=O)C1(Cc2ccc(Cl)cc2)CCN(C(=O)C2=NNC(=O)CC2)CC1,inactive,–
CS(=O)(=O)N(CC(=O)Nc1ccc(F)cc1)C1CCCCC1,inactive,–
Cc1ccc(NC(=O)c2oc3ccccc3c2C)c([N+](=O)[O-])c1,inactive,–
Cc1ccc(CS(=O)(=O)CCC(=O)NC2CC2)cc1,inactive,–
COc1ccc(-c2onc(C)c2C)cc1S(=O)(=O)NCC1CCN(Cc2cccc(F)c2)CC1,25.9 µM (active),–
O=C(Cn1cnc2c(nnn2-c2ccccc2)c1=O)N1CCC(Cc2ccccc2)CC1,20.6 µM (active),–
COC(=O)C(C)Sc1ccc2nnc(-c3cccc(F)c3)n2n1 (stereo unspecified),inactive,–
CC1CCCCN1Cc1c(O)ccc2c(=O)c(-c3cccc(Cl)c3)c(C(F)(F)F)oc12 (stereo unspecified),inactive,–
O=C(CNC(=O)c1ccc(F)cc1)c1ccccc1,inactive,–
Cc1ccc(NS(=O)(=O)c2ccc3c(c2)CC(=O)N3)cc1Cl,inactive,–
CCCSc1ncccc1C(=O)O,inactive,–
O=C(NCCN1CCOCC1)C1CCN(S(=O)(=O)c2ccccc2)CC1,inactive,–
Cc1nc2ccc(S(=O)(=O)NCC(=O)O)cc2s1,inactive,–

SMILES,Potency,"activity change, negative = growth inhibition"
O=C(NCCCn1ccnc1)c1ccccc1F,inactive,–
COc1ccccc1CNC(=O)COn1nnc2ccc(S(=O)(=O)N3CCOCC3)cc21,inactive,–
Cc1ccc(S(=O)(=O)N(C)C)cc1NC(=O)COC(=O)/C=C/c1cccs1,inactive,–
O=C(CSc1nnc(Nc2ccccc2)s1)Nc1cccnc1Cl,inactive,–
CCOc1ccc(N(CC(=O)NCCc2ccc(OC)cc2)S(C)(=O)=O)cc1,inactive,–
Cc1cnc(CN(C)C(=O)CC2C(=O)NCCN2Cc2cccc(F)c2F)[nH]1 (stereo unspecified),inactive,–
CCOc1ccccc1NC(=O)C1=C(C)Nc2ncnn2C1c1ccc(NC(C)=O)cc1 (stereo unspecified),inactive,–
COc1ccc(C2/C(=C(/O)c3ccc(OC(C)C)cc3)C(=O)C(=O)N2CCCN2CCOCC2)cc1 (stereo unspecified),inactive,–
COc1ccc(S(=O)(=O)NCC(c2ccc(N(C)C)cc2)N2CCc3ccccc32)cc1OC (stereo unspecified),inactive,–
COCCNC(=O)c1cc2c(Br)ccc(Br)c2nc1N,inactive,–
CN(Cc1nc2ccccc2s1)C(=O)c1ccc(F)cc1,inactive,–
Cc1oc2cc(Br)c(O)c(Br)c2c1C(=O)c1ccccc1,inactive,–
O=C(NCC1(N2CCCCC2)CCCCC1)c1ccc(NS(=O)(=O)c2ccc(F)cc2)cc1,inactive,–
CCCNCc1cc(OCC)c(OCC(=O)Nc2ccccc2)cc1Br,inactive,–
O=C(NCc1cccs1)C(=O)NCC1OCCCN1S(=O)(=O)c1ccc(F)cc1 (stereo unspecified),inactive,–
CCCc1cc(=O)oc2c(C)c(OCC(=O)Nc3ccccn3)ccc12,inactive,–
CCOc1ccc(S(=O)(=O)NCCC(=O)NCC2CCCO2)cc1 (stereo unspecified),inactive,–
O=C(CCc1ccc(S(=O)(=O)N2CCOCC2)cc1)NN=C1CCCCCCC1,inactive,–
Cc1cc(C)n(CC(O)CN(c2ccccc2)S(=O)(=O)c2ccc3ccccc3c2)n1 (stereo unspecified),23.1 µM (active),–
Nc1ccc(S(=O)(=O)NC(=O)c2ccccc2)cc1,inactive,–
CN1CCN(c2ccc(NC(=O)c3ccc4c(c3)[nH]c(=O)n4Cc3ccc(F)cc3)cc2)CC1,29.1 µM (active),–
CCN(CC(=O)NCc1cccs1)C(=O)c1ccc(OC)c(S(=O)(=O)N2CCOCC2)c1,inactive,–
